A selection: hits, their analogues and other compounds. The true share with any hit is near 19%.
DT40 TDP1 CPT: DT40-hTDP1 cell growth loss with CPT; AID 686979; 420,000 compounds, 12% hits; Potency, µM (top dose mostly 46.2 µM), most hits filed as inhibitors; chicken DT40 Tdp1-/-;hTDP1 cells + 20 nM CPT, ATP luminescence, 48 h; also: nearly all actives have a fitted effect of over 55% in size
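Cell growth measured by CellTiter-Glo luminescence after a minimum 48 h, 37 C compound exposure with 20 nM CPT in Tdp1-knockout DT40 cells stably expressing hTDP1, seeded 400/well; qHTS titration format.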
HT1080 IDH1KD tx: toxicity to HT-1080 IDH1 knockdown cells (counter line) | HT-1080 IDH1 knockdown viability, ATP luminescence, 48 h | 360,000 compounds, 2% hits | Potency, µM (top dose mostly 46.1 µM), actives largely listed as cytotoxic | AID 686971
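After a 2 h attachment period, IDH1KD HT-1080 cells took pin-transferred compound for 48 h at 37 °C; ATP-based luminescence after 10 min room-temperature reagent incubation reported viability.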
HT1080-NT tox: kills 2HG-producing HT-1080-NT fibrosarcoma cells | HT-1080-NT fibrosarcoma viability, CellTiter-Glo ATP luminescence, 48 h | Potency, µM (doses to about 46.1 µM), usual class: cytotoxic | AID 686970 | 360,000 compounds, 1.6% hits;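 also: NT is the 2HG producing partner of a matched IDH1 knockdown line; nearly all actives have a fitted effect of over 55% in size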
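Read-out is CellTiter-Glo luminescence after 10 minutes at room temperature, following 48 hours' compound treatment of HT-1080-NT cells (750 cells/well, RPMI, 5% FBS, 37 degrees C).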
IL-1B inflam inh: blocks inflammasome-driven IL-1 beta release | THP-1 LPS/ATP IL-1B secretion, AlphaLISA, 16 h; hits give low values | activity change, % at 57.5 µM | 360,000 compounds, 4.7% hits | AID 743279; in the data active = activity change below about -50%; inconclusive = mostly about -30% to -49%
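THP-1 cells pretreated 1 hr with compounds (up to 57.5 uM final), then stimulated with LPS (250 ng/mL final) plus ATP (1.25 mM final); secreted IL-1B measured by AlphaLISA after 16 hr, decreased signal indicating inhibition.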
TDP1 cell noCPT: qHTS for Inhibitors of human tyrosyl-DNA phosphodiesterase 1 (TDP1): qHTS in cells in absence of CPT; DT40 Tdp1-/- hTDP1 cells, no CPT, ATP luminescence, 48 h; Potency, µM (titrated, usually from 46.2 µM), actives largely listed as inhibitors; 420,000 compounds, 15% hits; AID 686978, 2013; also: nearly all actives have a fitted effect of over 55% in size
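Readout: luminescence from CellTiter-Glo after 30 min in the dark at RT. Cells: DT40 Tdp1-/- with stable hTDP1, 400/well. Exposure: compounds alone, ≥48 hr, 37 °C.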
Large screens that a line does not name were inactive. Unless noted, calls follow the shape of the dose curve; as a rule, active = well fitted curve in the direction sought with a large enough effect; inconclusive = small, poorly fitted or top-dose-only effect, or another doubt; inactive = no such curve, though single readings can be large; an effect the other way counts as inactive or inconclusive.

CCOc1cccc(CN2CCCC(C(=O)c3cc(Cl)ccc3OC)C2)c1O (centres undefined)	DT40 TDP1 CPT inconclusive, IL-1B inflam inh -55, TDP1 cell noCPT inconclusive
CC(C)(C)N(Cc1ccccc1)C(=O)COC(=O)C1CCN(c2ccc(C(F)(F)F)cn2)CC1	DT40 TDP1 CPT inconclusive, HT1080-NT tox inconclusive, TDP1 cell noCPT 15µM
C=CCn1c(=S)[nH]c2nc3c(cc2c1=O)CCCC3	DT40 TDP1 CPT inconclusive, HT1080 IDH1KD tx 8.9µM, HT1080-NT tox 8.9µM, TDP1 cell noCPT inconclusive
C=CCOc1c(Br)cc(/C=C2/C(=O)ON=C2C)cc1OC	DT40 TDP1 CPT inconclusive, TDP1 cell noCPT inconclusive
Cc1oc(-c2ccccc2)nc1CS(=O)CC(=O)N1CCc2ccccc2C1 (centres undefined)	DT40 TDP1 CPT 9.2µM, TDP1 cell noCPT 25.9µM
Cc1ccc2nc(NC(=O)CSc3nccn3Cc3ccccc3)sc2c1	DT40 TDP1 CPT 26µM, TDP1 cell noCPT inconclusive (no result: HT1080 IDH1KD tx, HT1080-NT tox, IL-1B inflam inh)
COc1ccc(C(C(=O)NC2CCCCC2)N(C(=O)c2ccco2)c2ccccc2C(C)=O)cc1 (centres undefined)	TDP1 cell noCPT inconclusive
Cc1cc(C(=O)N2CCCC(CO)(Cc3ccc(F)cc3)C2)c(C)o1 (centres undefined)	DT40 TDP1 CPT 23µM, TDP1 cell noCPT 23µM
COc1ccc(CCNS(=O)(=O)CCNC(=O)c2ccc3c(c2)OCO3)cc1	TDP1 cell noCPT inconclusive
Brc1cccc(-c2nc3c4ccccc4ccn3c2Cc2ccccc2)c1	DT40 TDP1 CPT 20.6µM, TDP1 cell noCPT inconclusive
O=c1cc(CSc2nnc(COc3cccc4ccccc34)o2)c2ccccc2[nH]1	DT40 TDP1 CPT inconclusive, TDP1 cell noCPT inconclusive
Cc1ccc2oc(C(=O)N(Cc3ccc(N(C)C)cc3)C3CCS(=O)(=O)C3)c(C)c2c1 (centres undefined)	DT40 TDP1 CPT inconclusive
Cc1ccc(NC(=O)C(C)N2C(=O)C3CC=C(Cl)CC3C2=O)cc1 (centres undefined)	none
Cn1nc([N+](=O)[O-])nc1Sc1nnnn1-c1ccc(C(=O)O)cc1	none
COc1ccc(OC)c(CN2CCOc3ccc(C(O)c4cccnc4)cc3C2)c1 (centres undefined)	none (no result: HT1080 IDH1KD tx, HT1080-NT tox, IL-1B inflam inh)
CCOC(=O)[C@@H]1[C@H]2COc3ccc(Br)cc3[C@@H]2N2C(=O)N(c3ccc(Br)cc3)C(=O)[C@]12C	TDP1 cell noCPT inconclusive
[O-]/[N+](=C\c1ccccc1)c1ccccc1	DT40 TDP1 CPT inconclusive, TDP1 cell noCPT inconclusive
C=CCC[C@@H](Cc1ccc(F)cc1)C(=O)OC[C@H](Cc1c[nH]c2ccccc12)NC(=O)[C@@H](CC=C)CC(=O)N[C@H](CO)Cc1ccccc1	DT40 TDP1 CPT inconclusive, TDP1 cell noCPT inconclusive
CCOc1ccccc1NC1=CC(=O)CC(c2ccccc2)C1 (centres undefined)	DT40 TDP1 CPT inconclusive, HT1080 IDH1KD tx 13µM, HT1080-NT tox inconclusive, TDP1 cell noCPT 13µM
CCOc1ccc(C(=O)COC(=O)C2CCN(c3ccc(C(F)(F)F)cn3)CC2)cc1	DT40 TDP1 CPT inconclusive, TDP1 cell noCPT inconclusive
Cc1nc(NC(=O)C(C)(C)C)sc1-c1csc(N)n1	DT40 TDP1 CPT inconclusive, TDP1 cell noCPT 23.1µM
O=C(CSc1nc2c(c(=O)n1-c1ccc(F)cc1)SCC2)NCC1CCCO1 (centres undefined)	none
O=C(C[n+]1cc(-c2ccccc2)n2c1CCC2)Nc1nc(-c2ccccc2)cs1	DT40 TDP1 CPT inconclusive, TDP1 cell noCPT 23µM
COc1cc(-c2noc(CCCC(=O)Nc3cccnc3)n2)cc(OC)c1OC	none
CSc1sc(C(=O)NNC(C)=O)c2c1C=CCC2	TDP1 cell noCPT inconclusive
Cc1cc(NS(=O)(=O)c2ccc(NC(=O)c3ccc([N+](=O)[O-])s3)cc2)nc(C)n1	IL-1B inflam inh -53
O=[N+]([O-])c1cc(S(=O)(=O)NC2=NCCCCC2)ccc1NCC1CCCCC1	DT40 TDP1 CPT 16µM, HT1080-NT tox inconclusive, TDP1 cell noCPT inconclusive
CNC(=O)C(=O)NCCC1CCCCN1S(=O)(=O)c1cccs1 (centres undefined)	none
Cc1ccc(-c2nnc(Oc3cccc(C)c3)c3ccccc23)cc1	DT40 TDP1 CPT inconclusive, IL-1B inflam inh -74.8, TDP1 cell noCPT inconclusive
Cc1ccc(S(=O)(=O)Cc2ccc(C(=O)N3CCN(c4ccccn4)CC3)o2)cc1	DT40 TDP1 CPT 11.6µM, TDP1 cell noCPT inconclusive
CC(=O)N1c2c(cc(Br)cc2S(=O)(=O)N2CCN(C(=O)c3ccco3)CC2)CC1C (centres undefined)	DT40 TDP1 CPT 21µM, TDP1 cell noCPT 18µM
COC(=O)CNC(=O)c1ccc(NS(=O)(=O)c2cc([N+](=O)[O-])ccc2Cl)cc1	none
CCOC(=O)Cn1nnc2c(sc3nc4c(c(-c5ccc(Cl)cc5)c32)CCC4)c1=O	DT40 TDP1 CPT inconclusive, TDP1 cell noCPT 16µM
Cc1[nH]c2ccccc2c1C(=O)COC(=O)c1cccc(S(=O)(=O)N2CCCCC2)c1	DT40 TDP1 CPT 18.4µM, TDP1 cell noCPT inconclusive
COc1ccc(NC(=O)C2(C)Cc3c(-c4ccccc4)ccnc3O2)cc1OC (centres undefined)	DT40 TDP1 CPT inconclusive, TDP1 cell noCPT inconclusive
O=C(Cn1cnc2ccccc21)N/N=C/c1ccccc1	none
c1ccc(C(c2ccccc2)N2CCC3(CCNCC3)CC2)cc1	DT40 TDP1 CPT 5.8µM, TDP1 cell noCPT 2.6µM (no result: HT1080 IDH1KD tx, HT1080-NT tox, IL-1B inflam inh)
CCCc1ccc(Oc2cc(NN3CCCCC3)c([N+](=O)[O-])cc2[N+](=O)[O-])cc1	none
CC(OC(=O)Cc1ccc(Br)cc1)C(=O)NC1CCCCC1C (centres undefined)	DT40 TDP1 CPT inconclusive, TDP1 cell noCPT inconclusive
COc1ccccc1C(=O)Nc1nc2cc3c(cc2s1)OCCO3	DT40 TDP1 CPT 5.8µM, HT1080 IDH1KD tx inconclusive, HT1080-NT tox inconclusive, TDP1 cell noCPT 5.8µM
O=C(Nc1ccc(N2CCOCC2)c(Cl)c1)c1cccc(F)c1	IL-1B inflam inh -54, TDP1 cell noCPT inconclusive
O=C(c1cnn2c(C(F)F)cc(-c3ccccc3)nc12)N1CCCCC1c1cccnc1 (centres undefined)	DT40 TDP1 CPT 15µM, TDP1 cell noCPT inconclusive
CCCCNC(=O)C1(C)CCCCN1C(=O)c1ccno1 (centres undefined)	none
Cc1ccc(CNc2nc(CN3CCNC(=O)C3)nc3ccccc23)o1	DT40 TDP1 CPT inconclusive (no result: HT1080 IDH1KD tx, HT1080-NT tox, IL-1B inflam inh)
CCCN(CC1CCCO1)C(=O)CCc1nnc(CCc2ccc(OC)cc2)o1 (centres undefined)	DT40 TDP1 CPT 23µM, TDP1 cell noCPT inconclusive

High-throughput results deposited in PubChem by National Center for Advancing Translational Sciences (NCATS).
